TGFb SMAD3 inh = blocks TGF-b signaling; HepG2 CAGA-GFP TGF-b/SMAD3 reporter, GFP fluorescence, 18 h; TGF-beta stimulated, 500 pg/mL final; Potency, µM (titrated, usually from 46.1 µM), for inactives: top-dose activity, negative = inhibition, hits mostly inhibitors; 410,000 compounds, 1.2% hits; AID 588855; note: % is set by controls: 0 for no effect and ±100 for the full control effect; nearly all actives have a fitted effect of over 65% in size
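Inhibition of TGF-beta-driven CAGA-GFP reporter expression in HEPG2 cells is measured by cellular GFP fluorescence after 18 h stimulation with 500 pg/mL recombinant TGF-beta in 1% FBS medium at 37 degrees C.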
S2 tox = reduces viability in counter-screen for ATXN expression inhibitors; S2 cells (HEK-293 line with an ATXN2-luciferase reporter) viability, CellTiter-Fluor protease fluorescence, 24 h; 400,000 compounds, 0.49% hits; Potency, µM (doses to about 56.7 µM), hits mostly cytotoxic; note: nearly all actives have a fitted effect of over 40% in size
HT1080 IDH1KD tx = toxicity to HT-1080 IDH1 knockdown cells (counter line); Potency, µM (doses to about 46.1 µM), without a hit: at the top dose activity, negative = toxicity, actives largely listed as cytotoxic; HT-1080 IDH1 knockdown viability, ATP luminescence, 48 h; 360,000 compounds, 2% hits;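 note: 0% = DMSO wells and -100% = cell-free medium wells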
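After a 2 h attachment period, IDH1KD HT-1080 cells took pin-transferred compound for 48 h at 37 °C; ATP-based luminescence after 10 min room-temperature reagent incubation reported viability.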
HepG2 tox = HepG2 cytotoxicity, counter-screen for TGF-b inhibitors | Potency, µM (top dose mostly 46.1 µM), for the others: at the top dose activity change, negative = cytotoxicity, hits mostly cytotoxic | 410,000 compounds, 0.76% hits | HepG2 CAGA-GFP viability, ATP luminescence, 18 h | AID 588856
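HepG2 CAGA-GFP cells (1000/well, DMEM with 1% FBS) received compound, then TGF-beta at 500 pg/mL final, and were incubated 18 hours at 37 degrees C. Viability was read by CellTiter-Glo luminescence. Media-only wells were set as complete cell-killing and DMSO as no toxicity.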
ATXN2 expr inh = inhibitors of ATXN2 expression | HEK-293 ATXN2-luciferase reporter, luminescence, 24 h | Potency, µM (top dose mostly 57 µM), for inactives: at the highest dose activity change, negative = inhibition, usual class: inhibitors | 360,000 compounds, 0.72% hits | AID 1745845; note: % is set by controls: 0 for no effect and ±100 for the full control effect; nearly all actives have a fitted effect of over 55% in size
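qHTS (up to 57 uM final) was run with 24 h compound exposure of reporter cells at 37 °C. Each well was multiplexed: SteadyGlo luminescence measured ATXN2-luciferase expression after a fluorogenic Gly-Phe-AFC viability readout (25 uM final).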
HT1080NT lethal = kills 2HG-producing HT-1080-NT fibrosarcoma cells; Potency, µM (top dose mostly 46.1 µM), for inactives: at the top dose activity, negative = less viability, actives largely listed as cytotoxic; HT-1080-NT fibrosarcoma viability, CellTiter-Glo ATP luminescence, 48 h; 360,000 compounds, 1.6% hits;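 note: NT is the 2HG producing partner of a matched IDH1 knockdown line; 0% = DMSO-treated cells and -100% = media-only wells without cells; nearly all actives have a fitted effect of over 55% in size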
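A 48-hour cytotoxicity screen used HT-1080-NT cells plated 2 hours before compound delivery. ATP-based CellTiter-Glo luminescence measured viability, normalized to DMSO and no-cell controls.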
Numbers without * were called inactive; i = inactive; ? = inconclusive; . = not tested or not shown; ! = not confirmed by another sample. Hits are enriched below; roughly 3.8% of the tested compounds scored in any of these assays. Calls come from the whole dose curve; as a rule, active = well fitted curve in the direction sought with a large enough effect; inconclusive = small, poorly fitted or top-dose-only effect, or another doubt; inactive = no such curve, though single readings can be large; an effect the other way counts as inactive or inconclusive. Potency is the fitted concentration of half-maximal effect.

SMILES	TGFb SMAD3 inh	S2 tox	HT1080 IDH1KD tx	HepG2 tox	ATXN2 expr inh	HT1080NT lethal
Oc1cccc(-c2nc(-c3cccs3)c(-c3cccs3)[nH]2)c1	14µM*	.	.	-86%	.	.
Nc1nc(NCc2ccccc2)nc(NCc2ccccc2)c1[N+](=O)[O-]	-6%	i	6%	-4%	6%	10%
CC(CCC(C)[n+]1cccc(C#N)c1)[n+]1cccc(C#N)c1 (stereo not drawn)	20%	.	.	3%	.	.
COc1cc(=O)n2c(c1C(=O)NCc1ccco1)CCN(Cc1cc3ccccc3[nH]1)CC2	.	i	.	.	.	.
Cc1ccc(S(=O)(=O)Nc2ccc3cc([N+](=O)[O-])ccc3c2[N+](=O)[O-])cc1	?	?	?	-16%	?	2.6µM*
C/C(CC(=O)Nc1ccc(Cl)c(C(F)(F)F)c1)=N\NC(=O)c1cc2ccccc2cc1O	?	?	16µM*	-37%	?	?
COc1ccc(C(=O)c2ccc(OC)c(OC)c2OC)cc1	-26%	?	10µM*	-24%	-14%	?
NC(=O)c1cc(N2C(=O)C=CC2=O)ccc1Cl	-13%	.	16µM*	0%	?	?
CCOc1cc(CNc2ccc3c(c2)OCCO3)cc(Br)c1OC	?	?	1.5µM*	-17%	23%	2.3µM*
CC(=O)c1cccc(NC(=O)CSc2nc3ccccc3c(=O)n2CCCN2CCOCC2)c1	22%	?	0%	-19%	.	-15%
O=S1(=O)CCOC[C@H](CC2CCCCC2)N1Cc1ccccc1	?	i	4%	-2%	0%	17%
Cn1nc(-c2ccccc2F)c2cc(C(=O)N3CCN(c4ccccc4F)CC3)sc21	?	?	.	-16%	?	.
CCCCCC(=O)N1C[C@H](n2cc(C3CC3)nn2)[C@@H](O)C[C@@H]1c1ccc(OC)cc1	-3%	i	-6%	0%	-4%	-10%
O=[N+]([O-])c1ccc2c(c1)Cc1cc(F)ccc1-2	-6%	i	30%	-6%	1%	?
C=CCN1C(=O)/C(=C/C=C2/N(CC)c3ccc(S(=O)(=O)N(C)C)cc3N2CC)SC1=S	73%	0.89µM*	-13%	-12%	.	-4%
CC1(c2nnc(-c3cccc(Cl)c3)o2)CC(c2cccc(Cl)c2)=NO1 (stereo not drawn)	-26%	i	-2%	-19%	2%	4%
CCCCCCc1ccc(OC(=O)c2ccncc2)cc1	-10%	i	2%	-19%	.	0%
O=C(N[C@@H]1C/C=C\C[C@@H](CC(=O)N(CCO)Cc2ccccc2)C(=O)NC[C@H](c2ccccc2)OC1=O)OCC1c2ccccc2-c2ccccc21	?	?	-21%	-60%	?	?
Cc1c(O)cccc1C(=O)N[C@@H](CSc1ccccc1)[C@H](O)CN1C[C@H]2CCCC[C@H]2C[C@H]1C(=O)NC(C)(C)C	?	11µM*	18µM*	16µM*!	20µM*!	13µM*
Cc1ccc2sc(N(CCCN(C)C)C(=O)c3nc4ccccc4s3)nc2c1C	?	i	21µM*	-137%	-19%	?
Cc1ncc2c(c1CNS(=O)(=O)N(C)C)CCN(C(=O)c1ccc(F)cc1Cl)C2	.	i	.	.	.	.
N/C(=N\N=Cc1ccc2c(c1)OCO2)NN=Cc1ccc2c(c1)OCO2	?	30µM*	?	-42%	0%	-12%
CCOC(=O)c1cccc(NS(=O)(=O)c2ccc(-c3cnc(C4CC4)o3)cc2)c1	?	?	.	-22%	-23%	.
Cc1ccc(-c2cc(-c3coc4ccc(Cl)cc4c3=O)c3c(n2)-c2ccccc2OC3)cc1	4%	i	.	2%	-4%	.
Cc1cc(C)c(NC(=O)Cc2ccc(-n3c(C)nc4cccnc43)cc2)c(C)c1	13µM*	.	.	-25%	.	.
SMILES	TGFb SMAD3 inh	S2 tox	HT1080 IDH1KD tx	HepG2 tox	ATXN2 expr inh	HT1080NT lethal
CCN1CCN(c2ncc3c(n2)CC(c2ccc(OC)c(OC)c2)CC3=O)CC1 (stereo not drawn)	15%	i	13µM*	3%	-24%	11µM*
CCSc1nc(-c2ccccc2OC)nc2c1Cc1c(CO)cnc(C)c1O2	-16%	.	.	-23%	.	.
CCOC(=O)CSc1nc2cc3c(cc2c(=O)n1CCCC(=O)NCCc1ccc(OC)c(OC)c1)OCO3	-4%	.	.	4%	.	.
CCN1CCN(CCNC(=O)c2ccc3c(c2)N(Cc2ccc(F)cc2)C(=O)/C(=C/c2ccccc2)S3)CC1	?	?	5.2µM*	-185%	?	6.5µM*
O=C(NNc1c([N+](=O)[O-])cc(C(F)(F)F)cc1[N+](=O)[O-])c1ccco1	?	?	?	-36%	?	21µM*
O=c1[nH]c2ccc(Cl)cc2c(=O)n1Cc1ccco1	11%	i	0%	2%	-1%	5%
COc1ccccc1/C=C/C=N/NC(=O)CCn1cnc2ccccc21	-1%	i	15µM*	-7%	-21%	10µM*
O=C(Cn1cnc2ccccc2c1=O)N1CCN(c2ccccc2)CC1	16%	i	4%	-17%	2%	2%
Cc1ccc(C)c(OCCn2cc(C(=O)O)c3ccccc32)c1	0%	i	-6%	-19%	2%	-24%
CC1(C)S[C@@H]2[C@H](NC(=O)COc3ccccc3)C(=O)N2[C@@H]1C(=O)OCc1cccc2cccnc12	?	.	.	10%	.	.
COc1c(Cl)c(=O)oc2ccc(Cl)cc12	0%	i	18%	-1%	.	2%
Cc1ccc(NS(=O)(=O)c2cc(Br)cnc2N)c(Cl)c1	-10%	i	-6%	4%	-10%	-12%
Cc1ccccc1C(=O)N/N=C/c1ccc([N+](=O)[O-])s1	?	?	8.9µM*	-109%	7.9µM*	20µM*
O=P(O)(O)OC(Cn1cncn1)(Cn1cncn1)c1ccc(F)cc1F	.	i	.	.	.	.
COc1ccc(CN2CCC(CO)(CCOc3ccccc3)CC2)c(OC)c1C	-4%	i	?	4%	-29%	?
CCOc1ccc(OCC)c(NC(=O)c2cnc3c(-c4ccccc4)c(C)nn3c2C)c1	13%	.	.	6%	.	.
O=C(Nc1nnc(-c2ccccc2Cl)o1)c1ccco1	17%	i	?	-6%	0%	8.9µM*
CCCOc1ccc(C2C(=O)N(C3CCCCCC3)CC(=O)N2CCC)cc1OC (stereo not drawn)	-5%	.	.	-28%	.	.

Screens: PubChem, National Center for Advancing Translational Sciences (NCATS)
